Values of other authors as cited in PubChem BioAssay AID977611.
Screen size: about 3,900 compounds; about 3,900 (100%) were called active. The limit is not given here; nearly all actives have Kd up to about 4200 µM. The set was probably picked from earlier hits. Some of the results follow. *1 amine or outer side, *2 acyl side, *3 side chain or, on linkers, in order; H or OH if unused. Where a SMILES comes first, the peptide text is derived from it. Non-standard residues stand in square brackets, D forms with d. Square brackets hold non-standard residues; d marks the D form. Residues, ends and D or L forms follow the SMILES beside them. Peptide text beside a SMILES is read from it. [ ]: non-standard residue; d: D form. Thr(P(OH)3+) = C[C@@H](O[P+](O)(O)O)[C@H](N)C(=O)O; X1 = C[C@H](O[P+](O)(O)O)[C@H](N[*:1])C(=O)[*:2]; Lys(Me3) = C[N+](C)(C)CCCC[C@H](N)C(=O)O; Orn(CH(NH2)2) = NC(N)NCCC[C@H](N)C(=O)O; Lys(Me2) = CN(C)CCCC[C@H](N)C(=O)O

Experiment: PubChem AID 977611
Details: PDB protein-ligand complexes, literature Kd

In the case of CC(=O)N1CCC[C@H]1C(=O)N1CCC[C@H]1C(=O)NCC(=O)N1CCC[C@H]1C(=O)N1CCC[C@H]1C(=O)NCC(=O)N1CCC[C@H]1C(=O)N[C@H](C(=O)NCC(=O)N1CCC[C@H]1C(=O)N[C@@H](CCCNC(N)N)C(=O)NCC(=O)N1CCC[C@H]1C(=O)N1CCC[C@H]1C(=O)NCC(=O)N1CCC[C@H]1C(=O)N1CCC[C@H]1C(=O)O)[C@@H](C)O (Ac-PPGPPGPTGP[Orn(CH(NH2)2)]GPPGPP-OH), the Kd (protein: HSP47, PDB entry 3zha) is listed as 1 µM (active).

For CC(C)[C@H](NC(=O)[C@H](CO)NC(=O)[C@@H](NC(=O)[C@@H](N)CCCCN)C(C)C)C(=O)N[C@H](C(=O)N[C@@H](CCCNC(N)N)C(=O)N[C@H](C(=O)N1CCC[C@H]1C(=O)N1CCC[C@H]1C(=O)N[C@@H](CCCCN)C(=O)N[C@@H](CO)C(=O)N1CCC[C@H]1C(=O)N[C@@H](CO)C(=O)O)[C@H](C)O[P+](O)(O)O)C(C)C (H-KVSVV[Orn(CH(NH2)2)][X1]PPKSPS-OH), the Kd (protein: Pin1 WWdomain, PDB entry 1i8h) is given as 29 µM (active).

For N[C@@H](CCC(=O)N[C@@H](CS)C(=O)NCC(=O)O)C(=O)O, the Kd (protein: mitochondrial ABC transporter, Atm1, PDB entry 4myh) is given as 23 µM (active) and the Kd (protein: protein yqjG, PDB entry 4g0l) is given as 6.5 µM (active).

For CNC(CSSC[C@H](NC(=O)CC[C@H](N)C(=O)O)C(=O)NCC(=O)O)C(=O)NCC(=O)O (stereo partly drawn), the Kd (protein: PUTATIVE AMINO ACID BINDING PROTEIN, PDB entry 4c0r) is listed as 12.2 µM (active).

For CC(C)C[C@H](NC(=O)[C@H](CC(C)C)NC(=O)[C@H](CCC(=O)O)NC(=O)[C@@H](N)CO)C(=O)N[C@@H](CCCCN)C(=O)N[C@@H](Cc1ccc(O)cc1)C(=O)N[C@@H](CC(C)C)C(=O)N[C@H](C(=O)N[C@H](C(=O)O)[C@@H](C)O)[C@@H](C)O (H-SELLKYLTT-OH), the Kd (protein: the ligand binding domain (LBD) of the estrogen-related receptor ? (ERR?, NR3B1), PDB entry 1xb7) is given as 0.6 µM (active).

In the case of H-SQEKFFQELFDS-OH, the Kd (protein: Peroxisomal Membrane Anchor Protein Pex14, PDB entry 2w85) is listed as 9.17 µM (active).

For NS(=O)(=O)c1ccc(CNc2ncnc(NCc3ccccc3)c2[N+](=O)[O-])cc1, the Kd (protein: human carbonic anhydrase II, PDB entry 3mhm) is listed as 0.1 µM (active).

For CC(C)[C@H](NC(=O)[C@H](CCCCN(C)C)NC(=O)[C@H](CO)NC(=O)[C@H](CCCN=C(N)N)NC(=O)[C@H](C)NC(=O)[C@@H](NC(=O)[C@@H](N)CCCN=C(N)N)[C@@H](C)O)C(=O)O (H-RTARS[Lys(Me2)]V-OH), the Kd (protein: Chromodomain-helicase-DNA-binding protein 1 CHD1, PDB entry 4o42) is given as 22 µM (active).

In the case of CC(C)[C@H](NC(=O)[C@H](CCCC[N+](C)(C)C)NC(=O)[C@H](CO)NC(=O)[C@H](CCCN=C(N)N)NC(=O)[C@H](C)NC(=O)[C@H](C)NC(=O)[C@@H](N)CCCN=C(N)N)C(=O)O (tested in a mixture with another compound) (H-RAARS[Lys(Me3)]V-OH), the Kd (protein: Chromodomain-helicase-DNA-binding protein 1 CHD1, PDB entry 4nw2) is listed as 29 µM (active).

For CC[C@H](C)[C@H](NC(=O)[C@@H](N)CC(N)=O)C(=O)N[C@H](C(=O)N[C@@H](CCC(N)=O)C(=O)N1CCC[C@H]1C(=O)N[C@H](C(=O)N[C@@H](CCC(N)=O)C(=O)N[C@@H](CCC(N)=O)C(=O)N[C@@H](CO)C(=O)N[C@H](C(=O)O)[C@@H](C)O)[C@@H](C)O[P+](O)(O)O)[C@@H](C)O[P+](O)(O)O (H-NI[Thr(P(OH)3+)]QP[Thr(P(OH)3+)]QQST-OH), the Kd (protein: the yeast Dun1 FHA domain, PDB entry 2jql) is listed as 0.3 µM (active).

For CC[C@H](C)[C@H](NC(=O)[C@@H](N)CC(N)=O)C(=O)N[C@H](C(=O)N[C@@H](CCC(N)=O)C(=O)N1CCC[C@H]1C(=O)N[C@H](C(=O)N[C@@H](CCC(N)=O)C(=O)N[C@@H](CCC(N)=O)C(=O)N[C@@H](CO)C(=O)N[C@H](C(=O)O)[C@@H](C)O)[C@@H](C)O)[C@@H](C)O[P+](O)(O)O (H-NI[Thr(P(OH)3+)]QPTQQST-OH), the Kd (protein: Rad53 FHA1 domain, PDB entry 2jqi) is listed as 10 µM (active).

For Cn1c[n+]([C@@H]2O[C@H](CO[P+](O)(O)O[P+](O)(O)O[P+](O)(O)O)[C@@H](O)[C@H]2O)c2c1C(=O)NC(N)N2 (stereo partly drawn), the Kd (protein: rRNA N-glycosidase, PDB entry 4emr) is listed as 0.0321 µM (active).

For Cn1c[n+]([C@@H]2O[C@H](CO[P+](O)(O)O[P+](O)(O)O)[C@@H](O)[C@H]2O)c2c1C(=O)NC(N)N2 (stereo partly drawn), the Kd (protein: rRNA N-glycosidase, PDB entry 4emf) is given as 0.0839 µM (active).

For C[C@H]1COCCN1C[C@H]1CN(S(=O)(=O)c2cccs2)CCN1c1ccc([C@@](C)(O)C(F)(F)F)cc1, the Kd (protein: Glucokinase regulatory protein, PDB entry 4ly9) is listed as 0.007 µM (active).

For COC(=O)c1cc(Nc2ncnc3[nH]ccc23)ccc1Br, the Kd (protein: TAU-TUBULIN KINASE 1, PDB entry 4btm) is given as 4.1 µM (active).

In the case of CC[C@H](C)[C@H](NC(=O)[C@H](C)NC(=O)[C@H](CCC(=O)O)NC(=O)[C@H](CCCNC(N)N)NC(=O)[C@H](CC(C)C)NC(=O)[C@H](Cc1ccc(O)cc1)NC(=O)[C@H](CCCNC(N)N)NC(=O)[C@H](CC(=O)O)NC(=O)[C@H](CC(=O)O)NC(=O)[C@@H](N)CC(=O)O)C(=O)N[C@@H](CCC(N)=O)C(=O)N[C@@H](CCC(=O)O)C(=O)N[C@@H](Cc1ccc(O)cc1)C(=O)N[C@@H](CC(=O)O)C(=O)N[C@@H](CC(N)=O)C(=O)N[C@H](C(=O)N[C@@H](C)C(=O)N[C@@H](CCCCN)C(=O)O)[C@@H](C)CC (H-DDD[Orn(CH(NH2)2)]YL[Orn(CH(NH2)2)]EAIQEYDNIAK-OH), the Kd (protein: N terminal domain of Harmonin, PDB entry 2kbr) is listed as 25.4 µM (active).

For CC[C@H](C)[C@H](NC(=O)[C@@H](N)CCCNC(N)N)C(=O)N[C@@H](CCC(N)=O)C(=O)N[C@@H](CCCNC(N)N)C(=O)N[C@@H](CC(N)=O)C(=O)N[C@@H](CCCCN)C(=O)N[C@@H](C)C(=O)N[C@@H](C)C(=O)N[C@@H](C)C(=O)N[C@@H](CC(C)C)C(=O)N[C@@H](CC(C)C)C(=O)N[C@@H](CCCNC(N)N)C(=O)N[C@@H](CC(C)C)C(=O)N[C@@H](C)C(=O)N[C@@H](C)C(=O)N[C@@H](CCCNC(N)N)C(=O)O (H-[Orn(CH(NH2)2)]IQ[Orn(CH(NH2)2)]NKAAALL[Orn(CH(NH2)2)]LAA[Orn(CH(NH2)2)]-OH), the Kd (protein: RPA32(C-terminal domain of Replication protein A,172-270), PDB entry 1dpu) is given as 1 µM (active).
